Reference: PubChem BioAssay (NCATS)
Records with an inconclusive call do not appear. Where a call stands in place of a potency, no number is given. The source made the active and inactive calls. Calls follow the shape of the dose curve; as a rule, active = well fitted curve in the direction sought with a large enough effect; inconclusive = small, poorly fitted or top-dose-only effect, or another doubt; inactive = no such curve, though single readings can be large; an effect the other way counts as inactive or inconclusive.

Legend:
[1] = molecular target: Aldehyde dehydrogenase, mitochondrial (Homo sapiens) (UniProt P05091); assay: qHTS for Inhibitors of the Aldehyde Dehydrogenase Family (ALDH2) Primary screen (AID 2061308); also: nearly all actives have a fitted effect of over 55% in size
[2] = molecular target: Retinaldehyde dehydrogenase 3 (Homo sapiens) (UniProt P47895); assay: qHTS for Inhibitors of the Aldehyde Dehydrogenase Family (ALDH1A3) Primary screen (AID 2061315)

CC1=C(C(=O)NC2CCCCC2)C(c2ccccc2Br)N=C(Nc2nc3ccccc3o2)N1 (stereo not given)
Potency [1]: inactive
Potency [2]: inactive

c1csc(CNc2ncnc3ccc(-c4ccoc4)cc23)c1
Potency [1]: inactive
Potency [2]: inactive

Cc1ccc(S(=O)(=O)Nc2cc(F)c(F)cc2C(=O)Nc2nc(-c3ccccc3)cs2)cc1
Potency [1]: inactive
Potency [2]: inactive

COCCN1C(=O)c2ccccc2NC1c1ccc(OC)c(COc2c(C)cc(NC(C)=O)cc2C)c1 (stereo not given)
Potency [1]: inactive
Potency [2]: inactive

Cc1nc2cc(C(=O)NCc3ccccn3)nn2c(C)c1Cc1cccc(Cl)c1
Potency [1]: inactive
Potency [2]: inactive

COc1ccccc1-n1cnc2cc(C(=O)N3CCCCC3)ccc21
Potency [1]: inactive
Potency [2]: inactive

CCOC(=O)/C=C/c1cc(F)c(S(=O)(=O)N2CCN(S(=O)(=O)c3ccc4c(c3)OCCO4)CC2)cc1F
Potency [1]: inactive
Potency [2]: inactive

O=C(Nc1ncc(Cc2ccc(C(F)(F)F)cc2)s1)c1ccc(-c2ccccc2)o1
Potency [1]: inactive
Potency [2]: inactive

Cc1ccc(NS(=O)(=O)c2cc3c(cc2/C=C/c2ccccc2)NC(=O)CO3)cc1C
Potency [1]: inactive
Potency [2]: inactive

COc1ccc(C2c3c(n(CCc4ccccc4)cnc3=N)Oc3ccc4ccccc4c32)cc1OC (stereo not given)
Potency [1]: inactive
Potency [2]: inactive

Cc1cc(C)nc(NC(=S)N2CCN(c3nccs3)CC2)c1
Potency [1]: inactive
Potency [2]: inactive

Fc1cccc(CNc2ncnc3ccc(-c4ccoc4)cc23)c1
Potency [1]: inactive
Potency [2]: inactive

CCc1c(C)nc2cc(-c3ccc(OC)c(OC)c3)nn2c1N1CCCC1
Potency [1]: inactive
Potency [2]: inactive

C[C@@H]1CC[C@]2(C(=O)O)CC[C@]3(C)C(=CCC4[C@@]5(C)C[C@@H](O)[C@H](O)[C@@](C)(CO)C5CC[C@]43C)C2[C@H]1C (stereo not given in full)
Potency [1]: inactive
Potency [2]: inactive

O=C(N[C@H]1CCCc2c1cnn2-c1ccc(F)cc1F)c1ccccn1
Potency [1]: inactive
Potency [2]: inactive

CNc1nnc(-c2cccc3ccccc23)o1
Potency [1]: inactive
Potency [2]: inactive

CC(=O)Nc1ccc(S(=O)(=O)N2CCN(c3ccc(C(C)=O)cc3)CC2)cc1
Potency [1]: inactive
Potency [2]: inactive

Cc1c(C(=O)O)[nH]c2c1C(=O)CCC2
Potency [1]: inactive
Potency [2]: inactive

O=C(NCCc1nc2ccccc2[nH]1)C1CCCCC1
Potency [1]: inactive
Potency [2]: inactive

COc1cccc(C2=Nn3c(nnc3-c3ccccc3O)SC2)c1
Potency [1]: inactive
Potency [2]: inactive

COc1ccc(C2c3c(ncn(CCc4ccccc4)c3=N)Oc3ccc4ccccc4c32)cc1OC (stereo not given)
Potency [1]: inactive
Potency [2]: inactive

O=C(NCc1ccccc1)Nc1nnc(-c2ccncc2)s1
Potency [1]: inactive
Potency [2]: inactive

NCCCCC(=O)Nc1ccc(Cl)cc1C(=O)c1ccc[nH]1
Potency [1]: inactive
Potency [2]: inactive

CCOC(=O)C1CCN(C(=O)C(C)(C)NC(=O)Nc2ccc(Oc3ccccc3)cc2)CC1
Potency [1]: inactive
Potency [2]: inactive

Cc1c(P(=S)(c2ccccc2)c2ccccc2)c2ccccc2n1C(=O)NCc1ccccc1
Potency [1]: inactive
Potency [2]: inactive

CCOc1ccc(C(=O)Nc2ccc(-c3nn[nH]n3)cc2)cc1[N+](=O)[O-]
Potency [1]: inactive
Potency [2]: inactive

N#Cc1ccc(C[C@H](C(=O)O)N2C(=O)c3ccc(C(=O)O)cc3C2=O)cc1
Potency [1]: inactive
Potency [2]: inactive

C[C@@H]1CC[C@]2(C)C(C[C@@H](O)[C@H](O)[C@]23CO3)[C@@]1(C)CCc1ccoc1 (stereo not given in full)
Potency [1]: inactive
Potency [2]: inactive

NCCCC(=O)Nc1ccc(Cl)cc1C(=O)c1ccc[nH]1
Potency [1]: inactive
Potency [2]: inactive

O=C(Nc1cncnc1)c1cccs1
Potency [1]: inactive
Potency [2]: inactive

CCC(Nc1ncnc2ccc(-c3c(C)noc3C)cc12)c1ccccc1 (stereo not given)
Potency [1]: inactive
Potency [2]: inactive

Clc1ccccc1-c1nc(NCc2ccc(-c3cccnc3)cc2)c2ccccc2n1
Potency [1]: inactive
Potency [2]: inactive

CCCCN(C)C(=O)Cn1nc(-c2ccc(OC)cc2)ccc1=O
Potency [1]: inactive
Potency [2]: inactive

CCn1cnc2c(Nc3cccc(Cl)c3)nc(C#N)nc21
Potency [1]: inactive
Potency [2]: inactive

Cc1cccc(CNc2ccnc(-c3cccc(C(F)(F)F)c3)n2)c1
Potency [1]: inactive
Potency [2]: inactive

COc1cc(O)c(C(CC(=O)N2CCCCCC2)c2ccc3c(c2)OCO3)c(OC)c1 (stereo not given)
Potency [1]: inactive
Potency [2]: inactive

COc1ccc(C(CC(=O)N2CC(C)CC(C)C2)c2c(O)cc(OC)cc2OC)cc1 (stereo not given)
Potency [1]: inactive
Potency [2]: inactive

CC(=O)Nc1sc2c(c1-c1ccc(Cl)cc1)CCNC2
Potency [1]: inactive
Potency [2]: inactive

O=C1OC(c2ccccc2)(c2ccccc2)N2CCN(C(=O)NCc3ccc(F)cc3)CC12 (stereo not given)
Potency [1]: inactive
Potency [2]: inactive

CCCN1CCN(c2cccc(Nc3nn4c(=O)c5ccccc5nc4s3)c2)CC1
Potency [1]: inactive
Potency [2]: inactive

Cc1ccc(/C=C/C(=O)Nc2cccc([S+](=O)([O-])Nc3ccccc3F)c2)cc1
Potency [1]: inactive
Potency [2]: inactive

O=C1CCCC2=C1C(c1[nH]ncc1Cl)N=C(Nc1nc3c(Cl)cccc3o1)N2 (stereo not given)
Potency [1]: inactive
Potency [2]: inactive

NC(=O)C1CCN(c2nc(-c3ccccc3)cs2)CC1
Potency [1]: inactive
Potency [2]: inactive

O=C(NCCc1ccccc1)C1CCN(c2nc(-c3ccc(Br)cc3)cs2)CC1
Potency [1]: inactive
Potency [2]: inactive

O=C(O)c1ccc2c(c1)C(=O)N([C@H](Cc1ccc(O)cc1)C(=O)O)C2=O
Potency [1]: inactive
Potency [2]: inactive

COC(=O)c1ccccc1C(=O)Nc1nc(-c2ccccc2)cs1
Potency [1]: inactive
Potency [2]: inactive

CC(C)(C)c1ccc(C(=O)NCC(=O)OC(C(=O)Nc2cc(C(F)(F)F)ccc2Cl)c2ccccc2)cc1 (stereo not given)
Potency [1]: inactive
Potency [2]: inactive

Cc1cccc(NC(=O)c2cc(-c3ccc(C)c(C)c3)nc3ccccc23)c1
Potency [1]: inactive
Potency [2]: inactive

COc1ccc(-c2nnc3n2N=C(c2ccccc2OC)CS3)cc1OC
Potency [1]: inactive
Potency [2]: inactive

CCCCCN1CCC(C(=O)Nc2ccc([S+](=O)([O-])Nc3nccs3)cc2)CC1
Potency [1]: inactive
Potency [2]: inactive

COc1cccc(-n2cnc3cc(C(=O)N4CCCCC4)ccc32)c1
Potency [1]: inactive
Potency [2]: inactive

Oc1cc(Nc2ccncc2)cc2cccnc12
Potency [1]: inactive
Potency [2]: inactive

COc1cc(O)c(C(CC(=O)N2CCC(c3ccccc3)CC2)c2ccc(OC)c(OC)c2)c(OC)c1 (stereo not given)
Potency [1]: inactive
Potency [2]: inactive

COc1cccc(NC(=O)C(OC(=O)CNC(=O)c2ccccc2)c2ccccc2)c1 (stereo not given)
Potency [1]: inactive
Potency [2]: inactive

O=C(Nc1nnc(-c2ccncc2)s1)Nc1ccc(Cl)cc1F
Potency [1]: inactive
Potency [2]: inactive

O=S(=O)(Nc1cnc2ccccc2c1)c1ccc(NCc2ccc(Br)cc2O)cc1
Potency [1]: inactive
Potency [2]: inactive

COc1cccc(NC(=S)N2CCN(c3cc(C(F)(F)F)cc(C(F)(F)F)c3)CC2)n1
Potency [1]: inactive
Potency [2]: inactive

Cc1cc(NS(=O)(=O)c2ccc(NC(=O)Cc3cccc(Cl)c3)cc2)no1
Potency [1]: inactive
Potency [2]: inactive

Cc1ccc(OCCn2c(CCNC(=O)Cc3ccccc3)nc3ccccc32)cc1
Potency [1]: inactive
Potency [2]: inactive

Cc1ccc(S(=O)(=O)Nc2cccc3ccc(C)nc23)cc1
Potency [1]: inactive
Potency [2]: inactive

Cc1ccc(S(=O)(=O)Nc2ccccc2C(=O)Nc2ncc(-c3ccccc3)s2)cc1
Potency [1]: inactive
Potency [2]: inactive

FC(F)(F)c1cc(-c2nc3ccccc3s2)cc(C(F)(F)F)c1
Potency [1]: inactive
Potency [2]: inactive

Cc1cc(C)nc(NC(=S)N2CCN(c3ccc(C(F)(F)F)cn3)CC2)c1
Potency [1]: inactive
Potency [2]: inactive

O=S(=O)(c1ccc2c(c1)OCCO2)N1CCN(S(=O)(=O)c2cc(F)ccc2F)CC1
Potency [1]: inactive
Potency [2]: inactive

CCN1CCCC1Cn1c(-c2ccccc2)nc2c(NCc3ccccc3)nc(C)nc21 (stereo not given)
Potency [1]: inactive
Potency [2]: inactive

COc1ccc(NC(=O)c2cnn3c(-c4ccccc4)cc(C)nc23)cc1
Potency [1]: inactive
Potency [2]: inactive

Fc1cc(Nc2nc(-c3ccncc3)nc3ccccc23)ccc1-c1cccnc1
Potency [1]: inactive
Potency [2]: inactive

Cn1c2cc(B(O)O)sc2c2cnn(Cc3c(F)cccc3Cl)c(=O)c21
Potency [1]: inactive
Potency [2]: inactive

Cc1nc(NCc2ccccc2)c2nc(-c3ccccc3)n(C(C)CN(C)C)c2n1 (stereo not given)
Potency [1]: inactive
Potency [2]: inactive

Cc1ccc(NS(=O)(=O)c2ccc3c(c2)CCC(=O)N3)cc1F
Potency [1]: inactive
Potency [2]: inactive

Cc1ccc(-c2nccc(=O)n2CC(=O)N(C)C(C)c2ccco2)cc1 (stereo not given)
Potency [1]: inactive
Potency [2]: inactive

O=C1CCCC2=C1C(c1[nH]ncc1Cl)NC(=NCCc1cccnc1)N2 (stereo not given)
Potency [1]: inactive
Potency [2]: inactive

CC[C@H]1OC(=O)[C@H](C)[C@@H](O[C@H]2C[C@@](C)(OC)[C@@H](O)[C@H](C)O2)[C@H](C)[C@@H](O[C@@H]2O[C@H](C)C[C@H](N(C)C)[C@H]2O)[C@](C)(O)C[C@@H](C)/C(=N/OCOCCOC)[C@H](C)[C@@H](O)[C@]1(C)O
Potency [1]: inactive
Potency [2]: inactive

Nc1nc(Nc2cc(F)cc(F)c2)nc(NC2CCCC2)n1
Potency [1]: inactive
Potency [2]: inactive

COc1ccc(-c2nc3ccccc3c(=O)n2Cc2ccccc2)cc1COc1ccc(NC(C)=O)cc1
Potency [1]: inactive
Potency [2]: inactive

Nc1cc(-c2nc(Nc3ccc(F)c(F)c3)c3ccccc3n2)ccn1
Potency [1]: inactive
Potency [2]: inactive

COc1cccc(C2c3c(ncn(-c4ccc(-c5ccccc5)cc4)c3=N)Oc3ccc4ccccc4c32)c1 (stereo not given)
Potency [1]: inactive
Potency [2]: inactive

COc1ccccc1C1=Nn2c(nnc2-c2ccccc2C)SC1
Potency [1]: inactive
Potency [2]: inactive

CCCCNc1nc(C)nc2c1nc(-c1ccccc1)n2CC1CCN(C)CC1
Potency [1]: inactive
Potency [2]: inactive

CCCn1c(-c2ccc(F)cc2)nc2c(NCCCCN(C)C)nc(C)nc21
Potency [1]: inactive
Potency [2]: inactive

Cc1cc(C)nc(NC(=S)N2CCN(c3ccc([N+](=O)[O-])cc3Cl)CC2)c1
Potency [1]: inactive
Potency [2]: inactive

O=C(NC(c1ccco1)c1cc(Cl)c2cccnc2c1O)c1ccc(F)c(F)c1 (stereo not given)
Potency [1]: inactive
Potency [2]: inactive

COc1cc2nc(Nc3ccccc3)nc(NC3CC3)c2cc1OC
Potency [1]: inactive
Potency [2]: inactive

COc1cc(NS(=O)(=O)c2ccc(C)cc2)ccc1C(=O)Nc1nc(-c2ccccc2)cs1
Potency [1]: inactive
Potency [2]: inactive

Cc1cc(C)nc(NC(=S)N2CCN(c3cccc4nccn34)CC2)c1
Potency [1]: inactive
Potency [2]: inactive
